# Data published in PubChem BioAssay (NCATS).
# Records with an inconclusive call do not appear. A number with no mark means an inactive call. The source made the active and inactive calls. The call rests on the fitted dose curve; in most records, active means well fitted inhibition curve with a large enough effect; inconclusive means small, poorly fitted or top-dose-only effect; inactive means no such curve, though single readings can be large or run the other way.
# Assay: qHTS assay for measurement of the activity of small molecule inhibitors on Zika virus induced Caspase-3 activity in human iPSC derived neural progenitor cells (hNPCs) (AID 1224857); further: nearly all actives have a fitted effect of over 65% in size
# Conditions: hNPCs ZIKV-induced caspase-3/7, Caspase-Glo luminescence, 6 h; series mostly up to 45.7 µM
# From the text: National Center for Advancing Translational Sciences [NCATS]
# Johns Hopkins University School of Medicine
# Increase in the Caspase-3 activity indicates an activation of apoptosis cell death pathway caused by Zika virus infection in certain types of neuronal cells including human neural progenitor cells (hNPCs), astrocytes, and astrocytoma cell line (SNB-19). This cell-based caspase-3 activity assay measures the increased caspase-3 activity in the human iPSC derived neural progenitor cells (hNPCs) after a 6-hour Zika virus infection with a luminescence readout. A decrease in the luminescence signal in this assay by small molecule treatment indicates an inhibitory effect of that small molecule on the Zika virus induced caspase-3 activity that may correlate with its effect on reduction of Zika virus caused cell death.
# The medium for hNPCs consists of DMEM/F12, N2 supplement (ThermoFisher, Cat.# 17502048), NEAA (ThermoFisher, Cat. # 11140050), 2 ug/ml heparin, 2 uM cyclopamine, and B27 (ThermoFisher, Cat. # 17504044). A Caspase-Glo 3/7 assay kit (catalog number G8092; Promega, Madison, WI) was used to detect caspase-3 activity induced by Zika virus infection in human cells. The reagent mixture was reconstituted as described in the protocol from the manufacturer. Polystyrene tissue culture treated and PDL coated white plates were obtained from Greiner Bio-One (Monroe, NC). Cells were seeded in 384- or 1536-well assay plates and cultured at 37 C with 5% CO2 for 16 to 20 hours. The typical cell seeding density in the 1536-well plate assay is 350 cells/well in 3 ul medium for hNPCs in tissue culture treated plates. Compounds were added to cells and incubated for one hour before addition of ZIKV solution to cells (2 FFU/cell). After incubation at 37 C with 5% CO2 for 6 hours, the reagent mixture of Caspase-Glo 3/7 assay kit was added to each well, followed by incubation at room temperature for 30 minutes. The luminescence intensity of the assay plates was measured using a ViewLux plate reader (PerkinElmer). Data were normalized by using the cell-containing wells without ZIKV as a negative control (0% induction of caspase 3/7 activity) and wells containing ZIKV infected cells (Caspase-3 activity induced) as a positive control (100% induction of caspase 3 activity). The percentage inhibitions of the increased Caspase-3 activity by small molecule inhibitors were then calculated.
Structure (SMILES),outcome,"activity change, negative = inhibition"
Cc1cc(O)cc2c1O[C@](C)(CCC[C@H](C)CCC[C@H](C)CCCC(C)C)CC2,inactive,
CN1CCC[C@@H]1Cc1c[nH]c2ccc(CCS(=O)(=O)c3ccccc3)cc12,inactive,
O=c1[nH]cnc2c1ncn2[C@@H]1O[C@H](CO)[C@@H](O)[C@H]1O,inactive,
CCCCN1CCCC[C@H]1C(=O)Nc1c(C)cccc1C,inactive,
Nc1nc2c(ncn2CCC(CO)CO)c(=O)[nH]1,inactive,
CCCCCCCCCCCCOS(=O)(=O)O,inactive,
COC(=O)[C@H]1[C@H]2C[C@@H]3c4[nH]c5cc(OC)ccc5c4CCN3C[C@H]2C[C@@H](OC(=O)COc2ccc(OC)cc2)[C@@H]1OC,inactive,
OCC(CO)N[C@H]1C[C@](O)(CO)[C@@H](O)[C@H](O)[C@H]1O,inactive,
C[C@@H]1CC[C@@]2(OC1)O[C@H]1C[C@H]3[C@@H]4CC[C@H]5C[C@@H](O)CC[C@]5(C)[C@H]4CC(=O)[C@]3(C)[C@H]1[C@@H]2C,,4.72% [at 4.53 µM]
NC(=O)c1ncn([C@@H]2O[C@H](CO)[C@@H](O)[C@H]2O)c1N,inactive,
CN(N=O)C(=O)N[C@@H]1[C@@H](O)[C@H](O)[C@@H](CO)O[C@@H]1O,inactive,
C[C@]12CC[C@@H]3c4ccc(O)cc4CC[C@H]3[C@@H]1CCC2=O,inactive,
CC[C@@]1(c2ccccc2)NC(=O)N(C)C1=O,inactive,
O=S(=O)(O)c1cc(I)c(O)c2ncccc12,inactive,
CC1(C)S[C@@H]2[C@H](NC(=O)Cc3ccccc3)C(=O)N2[C@H]1C(=O)O (tested in a mixture with another compound),inactive,
CN1[C@@H]2CC(OC(=O)[C@H](CO)c3ccccc3)C[C@H]1[C@@H]1O[C@@H]12 (stereo not given in full),inactive,
C#CCN(C)Cc1ccccc1,inactive,
Oc1ccc(C(O)CNCCCCCCNCC(O)c2ccc(O)c(O)c2)cc1O (stereo not given),inactive,
CC[C@H]1CN2CCc3cc(OC)c(OC)cc3[C@@H]2C[C@@H]1C[C@H]1NCCc2cc(OC)c(OC)cc21,inactive,
COc1ccc2c(c1)C(=O)N(CCc1ccc(S(=O)(=O)NC(=O)NC3CCCCC3)cc1)C(=O)C2(C)C,inactive,

Structure (SMILES),outcome,"activity change, negative = inhibition"
O=C(O)COc1nn(Cc2ccccc2)c2ccccc12,inactive,
COc1cc(C)c(Cc2cnc(N)nc2N)cc1OC,inactive,
CCCOC(=O)c1ccccc1,inactive,
O=C1O[C@H](CO)[C@@H](O)[C@H](O)[C@H]1O,inactive,
NC1CCN(c2cccc(Cl)n2)CC1,inactive,
COC(=O)C1=C(C)NC(C)=C(C(=O)OC)C1c1ccccc1[N+](=O)[O-],inactive,
CC(=O)O[C@@]12CO[C@@H]1C[C@H](O)[C@@]1(C)C(=O)[C@H](O)C3=C(C)[C@@H](OC(=O)[C@H](O)[C@@H](NC(=O)OC(C)(C)C)c4ccccc4)C[C@@](O)([C@@H](OC(=O)c4ccccc4)[C@H]21)C3(C)C,inactive,
C[C@@H](O)[C@H](N)C(=O)O,inactive,
CC(C)c1c(C(=O)Nc2ccccc2)c(-c2ccccc2)c(-c2ccc(F)cc2)n1CC[C@@H](O)C[C@@H](O)CC(=O)O,inactive,
CCCCOC(=O)c1ccc(O)cc1,inactive,
COc1ccccc1O,inactive,
CC12CCC(CC1)C(C)(C)O2,inactive,
Oc1cccc(O)c1,inactive,
CCN(CC)CCNC(=O)c1cc(Cl)c(N)cc1OC,inactive,
COc1ccc2cc1Oc1cc3c(cc1OC)CC[N+](C)(C)[C@H]3Cc1ccc(cc1)Oc1c(OC)c(OC)cc3c1[C@@H](C2)[N+](C)(C)CC3,inactive,
CC/C=C(\C(=O)N[C@@H]1C(=O)N2C(C(=O)OCOC(=O)C(C)(C)C)=C(COC(N)=O)CS[C@H]12)c1csc(N)n1,inactive,
Cc1cc2c(cc1S(N)(=O)=O)S(=O)(=O)CCC2,inactive,
CC(=O)Nc1ccc(/C=N/NC(N)=S)cc1,inactive,
C[C@H]1O[C@@H](n2cc(F)c(=O)[nH]c2=O)[C@H](O)[C@@H]1O,inactive,
OC[C@H]1O[C@@H](O[C@@H]2[C@@H](CO)O[C@](O)(CO)[C@H]2O)[C@H](O)[C@@H](O)[C@H]1O,inactive,
